Bioassay records from PubChem BioAssay.
The sample as a whole holds a higher share of hits than the screen did.
Tb PGK inh: T. brucei PGK inhibition. AID 602233. Potency, µM (highest dose often 57.5 µM), inactives show at the highest dose activity change, negative = inhibition, actives largely listed as inhibitors. PGK/GAPDH coupled, Kinase-Glo luminescence, 60 min. 0.043% of 380,000 active; active means well fitted inhibition curve with a large enough effect; inconclusive means small, poorly fitted or top-dose-only effect; inactive means no such curve, though single readings can be large or run the other way; further: potency means the concentration at half of the fitted maximal effect; nearly all actives have a fitted effect of over 60% in size
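Luminescent ATP detection (Kinase-Glo Plus) follows a 60-minute room-temperature incubation, with wells lacking PGK as controls. Buffer: 100 mM TEA (pH 7.6), 5 mM MgCl2, 0.01% Tween-20. Coupling enzyme GAPDH (100 nM final) supplies unstable 1,3-BPG in-well.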
PI5P4Ka inh: inhibitors of human PI5P4K alpha; max response, %; PI5P4Kalpha enzyme, ADP-Glo luminescence, 60 min; hits give low values; AID 652105; 1.2% of 330,000 active; P48426; active means max response of -50% or lower; inconclusive means between -30% and -50%; inactive means -30% or higher; further: value at the top dose of about 77 µM
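Single end-point luminescence (ADP-Glo) quantified ADP from PI5P4Kalpha turnover; ATP 5 microM final, 1 h at RT, 0.1% CHAPS and 0.28 mM EGTA in HEPES pH 7.4.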
PI4K2A inh: blocks human PI4K2A kinase activity | Q9BTU6 | purified PI4K2A, ADP-Glo luminescence, 1 h; hits give low values | activity change, negative = inhibition, % at 76.9 µM | 0.13% of 420,000 active | AID 1346378; in the data active means activity change below about -50%; inconclusive means mostly about -30% to -49%;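 further: -100% = wells without enzyme as full effect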
Target sequence (Q9BTU6 whole entry, looked up): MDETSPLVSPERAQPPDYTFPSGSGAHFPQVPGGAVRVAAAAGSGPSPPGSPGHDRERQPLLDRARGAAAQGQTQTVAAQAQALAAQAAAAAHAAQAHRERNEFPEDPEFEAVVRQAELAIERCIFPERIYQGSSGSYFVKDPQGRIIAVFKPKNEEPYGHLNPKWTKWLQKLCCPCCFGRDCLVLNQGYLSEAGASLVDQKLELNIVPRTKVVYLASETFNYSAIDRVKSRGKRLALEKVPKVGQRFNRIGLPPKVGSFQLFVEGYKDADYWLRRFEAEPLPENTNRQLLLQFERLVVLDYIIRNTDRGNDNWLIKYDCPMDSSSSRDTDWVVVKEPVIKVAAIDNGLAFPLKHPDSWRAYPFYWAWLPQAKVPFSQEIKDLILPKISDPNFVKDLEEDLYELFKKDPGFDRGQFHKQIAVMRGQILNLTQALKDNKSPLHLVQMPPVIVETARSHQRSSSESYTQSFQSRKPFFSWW
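In this quantitative HTS, ADP production by PI4K2A was quantified luminescently after 1 h at ambient temperature; 100 microM adenosine served as plate-quality control.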
Pin1 inh: inhibitors of human Pin1. Pin1 FP peptide displacement, HiFluor488, 10 min. 0.009% of 390,000 active. Potency, µM (doses to about 115 µM), inactives show at the top dose activity, negative = inhibition, usual class: inhibitors. AID 504891; active means well fitted inhibition curve with a large enough effect in the polarisation, with a control signal flat, not every such curve was filed as active; inconclusive means small, poorly fitted or top-dose-only effect, or effect the other way, or a change in a side signal; inactive means no such curve, though single readings can be large or run the other way; the % refers to the polarisation; further: potency means the concentration at half of the fitted maximal effect
Target sequence (Q13526 whole entry, looked up): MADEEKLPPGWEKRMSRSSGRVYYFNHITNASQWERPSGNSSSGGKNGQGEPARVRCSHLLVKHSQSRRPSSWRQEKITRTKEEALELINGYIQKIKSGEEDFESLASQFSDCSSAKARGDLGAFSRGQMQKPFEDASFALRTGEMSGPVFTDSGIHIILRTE
Numbers without * were called inactive. Unless noted, on the % scale 0 is the no-effect control and ±100 the full control effect.

For C=CCn1c(CNC(=O)c2cccs2)nnc1SCC(=O)Nc1ccc(C(=O)O)cc1 the results were Tb PGK inh -9.0%, PI5P4Ka inh -62.9*, PI4K2A inh -0.4 and Pin1 inh 2.0%.
`O=C(COC(=O)/C=C/c1cccc(Br)c1)NCc1ccco1` gave Tb PGK inh -5.9%, PI5P4Ka inh 3.9, PI4K2A inh 2.3 and Pin1 inh 0.7%.
`O=c1cc(/N=C/c2coc3cc(Br)ccc3c2=O)[nH]c(=S)[nH]1` gave Tb PGK inh -6.2%, PI5P4Ka inh -83.1*, PI4K2A inh -2.9 and Pin1 inh 1.3%.
For COc1cccc(C2=CC(c3ccccc3O)NC(C)(C)N2)c1 (centres undefined) the results were Pin1 inh 4.5%.
Screening COc1ccc(NC(=O)CN(C)C(=O)c2cccc(Oc3ccccc3)c2)cc1 returned Tb PGK inh -10.1%, PI5P4Ka inh -1.0, PI4K2A inh -0.6 and Pin1 inh -4.0%.
Screening O=C(CSc1nc2ccccc2c(=O)[nH]1)Nc1ccc(C(=O)O)cc1 returned Tb PGK inh -15.8%, PI5P4Ka inh -88.3*, PI4K2A inh 4.8 and Pin1 inh -10.3%.
`CCc1nc2ccc(C(=O)NCC3CCCCC3)cn2c1N(CCC(C)C)CCN(C)C` gave PI5P4Ka inh 8.8 and PI4K2A inh 0.5.
For N#CC1C(=O)NC(=O)C(C#N)C12CCCC2 (centres undefined) the results were PI5P4Ka inh -51.1* and PI4K2A inh -6.9.
`O=C1NC(=O)/C(=C/c2ccc3nccnc3c2)S1` gave PI4K2A inh -8.3.
For O=C(CCN1C(=O)/C(=C/c2ccco2)SC1=S)Nc1ccc(O)cc1C(=O)O the results were Tb PGK inh inconclusive, PI5P4Ka inh -62.8*, PI4K2A inh -1.9 and Pin1 inh inconclusive.
Screening CC1=NOC(=O)/C1=C\c1ccc(-c2ccc(Br)cc2C(=O)O)o1 returned Tb PGK inh -7.2%, PI5P4Ka inh -21.6, PI4K2A inh -8.8 and Pin1 inh -5.6%.
For COc1cc(N/N=C/c2ccc(N(C)C)cc2)ncn1 the results were Tb PGK inh -4.6%, PI5P4Ka inh -7.9, PI4K2A inh -52.9* and Pin1 inh -1.1%.
Screening Clc1nssc1=Nc1ccc(Br)cc1 returned Tb PGK inh 4.8%, PI5P4Ka inh -56.7*, PI4K2A inh 7.1 and Pin1 inh 0.8%.
For CCN1CCN(Cc2ccc(NC(=O)c3cc(NC(=O)c4cc(-c5ccc(OC)cc5)n[nH]4)cc(OC)c3)cc2C(F)(F)F)CC1 the results were Tb PGK inh inactive, PI5P4Ka inh -66.7*, PI4K2A inh -1.9 and Pin1 inh -10.4%.
For N#C/C(=C/c1cn[nH]c1-c1ccc(Br)cc1)C(=O)O the results were Tb PGK inh 0.8%, PI5P4Ka inh -76.4*, PI4K2A inh 47.2 and Pin1 inh 4.4%.
Screening Cc1sc2nc(SCC(=O)Nc3ccc(Cl)c(C(=O)O)c3)[nH]c(=O)c2c1C returned Tb PGK inh -3.3%, PI5P4Ka inh -4.6, PI4K2A inh 4.8 and Pin1 inh -6.0%.
For Nc1nc(Nc2ccccc2)nc2ccccc12 the results were Tb PGK inh inconclusive, PI5P4Ka inh -22.2, PI4K2A inh inconclusive and Pin1 inh 3.7%.
For C=CCn1c(=O)c(CCC(=O)Nc2ccc(N3CCOCC3)cc2)nc2cc(C(F)(F)F)ccc21 the results were Tb PGK inh -2.3%, PI5P4Ka inh -53.2* and PI4K2A inh -1.6.
For CN(C)C=Nc1nonc1-c1ccccc1 the results were Tb PGK inh 7.2%, PI5P4Ka inh 1.5, PI4K2A inh 2.8 and Pin1 inh 9.2%.
`Cc1ccc(C(=O)N2CCCc3ccccc32)c(F)c1F` gave Tb PGK inh 3.8%, PI5P4Ka inh -3.0, PI4K2A inh -1.5 and Pin1 inh 1.4%.
For O=C(O)c1ccccc1SC1=NS(=O)(=O)c2ccccc21 the results were Pin1 inh -15.0%.
Screening O=C(O)c1cccc(Cn2c(Cl)c(/C=N/NC(=O)c3ccccc3)sc2=O)c1 returned Tb PGK inh 0.7%, PI5P4Ka inh 4.1, PI4K2A inh -8.6 and Pin1 inh -7.8%.
`CCCn1nnc(NC(=O)/C=C/c2ccco2)n1` gave Tb PGK inh -3.3%, PI5P4Ka inh -15.9, PI4K2A inh -6.2 and Pin1 inh -0.7%.
COc1ccc2nc(N3C(=O)C(O)=C(C(=O)c4ccco4)C3c3ccc(C)o3)sc2c1 (centres undefined) was read as Tb PGK inh -11.6%, PI5P4Ka inh -50.3*, PI4K2A inh -4.4 and Pin1 inh inconclusive.
For CC(=O)Nc1ccc(C(=O)/C=C/c2ccco2)cc1 the results were Tb PGK inh -9.6%, PI5P4Ka inh -27.4, PI4K2A inh -12.9 and Pin1 inh 40.8%.
`O=C(O)c1ccc(-c2nn3c(=O)cc(N4CCNCC4)nc3s2)cc1` gave PI4K2A inh -0.8 and Pin1 inh 1.5%.
For COc1ccccc1OCC1CNC(=O)O1 (centres undefined) the results were PI4K2A inh 1.6.
`CCOC(=O)Cc1ccc2sc(-c3ccccc3)nc2c1` gave Tb PGK inh inconclusive, PI5P4Ka inh -7.6, PI4K2A inh -71.7* and Pin1 inh 0.5%.
`C#CCOCCOCCOCCNc1nc(N2CCN(C(=O)CCCCCCCCCCNC(=O)Cn3cc(C[C@@H](C)O)nn3)CC2)nc(N2CCN(C(=O)CCCCCCCCCCNC(=O)[C@H](CCCN=C(N)N)n3cc(C[C@@H](C)CC)nn3)CC2)n1` gave Tb PGK inh 1.6%, PI5P4Ka inh -75.7*, PI4K2A inh -1.1 and Pin1 inh inconclusive.
For Cc1ccc(S(=O)(=O)N2CCN(c3nc(C#N)nc4ccccc34)CC2)cc1 the results were Pin1 inh 39.7%.
Screening O=C1NC(=S)SC1=Cc1ccc(F)cc1 returned Tb PGK inh 3.5%, PI5P4Ka inh -71.2*, PI4K2A inh -3.9 and Pin1 inh -10.2%.
`Cc1c(C(=O)O)sc2nc(SCC(=O)Nc3ccc(S(=O)(=O)NC(C)(C)C)cc3)[nH]c(=O)c12` gave Tb PGK inh 1.7%, PI5P4Ka inh -85.9*, PI4K2A inh -1.9 and Pin1 inh -2.8%.
O=C(C1=NOC2(C1)C(=O)N(Cc1ccccc1)c1ccccc12)N1CCOCC1 (centres undefined) was read as PI5P4Ka inh -0.7 and PI4K2A inh 3.2.
